High-throughput results deposited in PubChem BioAssay by several laboratories.
Wnt bcat act = activates Wnt/beta-catenin signaling in a reporter cell assay; activator, plate reader; activation, % at 9.35 µM; 1.2% of 300,000 active; in the data active means activation above about 30%, passing the limit was not always enough;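 further: 0% = neutral control wells and 100% = positive control wells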
DAX1 inh = blocks DAX1 repression of SF-1 activated StAR promoter; HEK293T StAR-luciferase reporter, SF-1/DAX-1 repression relief; inhibition, % at 6.8 µM; 1.1% of 370,000 active;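 active means inhibition above the mean over all tested compounds plus 3 SD, cut at about 3.6% in these data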;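 further: 0% = DAX-1 cells with DMSO and 100% = cells lacking DAX-1 with DMSO; higher inhibition means more luminescence from relief of DAX-1 repression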
ssDAF-12 act = activates DAF-12 receptor from parasite S. stercoralis; HEK293 ssDAF-12/GRIP1 lit1-tk-luc reporter, luminescence; % of 3 µM dafachronic acid response; 1% of 370,000 active; activation, % at 6.8 µM;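 active means activation above the mean over all tested compounds plus 3 SD, cut at about 0.9% in these data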;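 further: 0% = DMSO-only wells and 100% = 3 µM delta7-dafachronic acid wells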
esBAF inh = SWI/SNF esBAF complex inhibition; mouse ES cells, Bmi1-luciferase knock-in reporter, 24 h; 100% = twice the neutral-well signal; reporter increase, % at 12.5 µM; 2% of 350,000 active; in the data active means activation above about 40%;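 further: 0% = median of the plate's neutral control wells and 100% = double that signal; a rise in the Bmi1 reporter signal indicates esBAF inhibition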
hgDAF-12 ag = agonists of H. glycines DAF-12 nuclear receptor. 1.8% of 370,000 active. HEK293 GAL4-hgDAF12 UAS-luciferase reporter, agonist luminescence; normalized to butyrate control. AID 687014. activation, % at 6.8 µM;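 active means activation above a cutoff set at the mean of all screened compounds plus 3 SD, cut at about 10% in these data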;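 further: 0% = DMSO wells and 100% = sodium butyrate wells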
hcDAF12 agonist = activates DAF-12 receptor from parasite H. contortus. activation, % at 6.8 µM. 1.4% of 370,000 active. HEK293 hcDAF-12 lit1-tk-luc reporter, luminescence; 0% DMSO, 100% Δ7-dafachronic acid. AID 652067;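 active means activation above the mean of all tested compounds plus 3 SD, cut at about 5.5% in these data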;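 further: 100% = response to 3 µM Δ7-dafachronic acid high control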
DAX1 inh confirm = confirmation of human DAX1 (NR0B1) inhibitors. inhibition, % at 6.8 µM. 87% of 2,400 active. shares compounds with DAX1 inh. HEK293T StAR-promoter luciferase reporter, SF-1/DAX-1 repression. AID 652134;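 active means inhibition above the average of every tested compound plus 3 SD, cut at about 3.8% in these data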;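 further: 0% = DAX-1 cells with DMSO and 100% = no DAX-1 control cells with DMSO; active compounds raise luminescence by relieving repression of the StAR reporter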
Target sequence (P51843 whole entry, looked up): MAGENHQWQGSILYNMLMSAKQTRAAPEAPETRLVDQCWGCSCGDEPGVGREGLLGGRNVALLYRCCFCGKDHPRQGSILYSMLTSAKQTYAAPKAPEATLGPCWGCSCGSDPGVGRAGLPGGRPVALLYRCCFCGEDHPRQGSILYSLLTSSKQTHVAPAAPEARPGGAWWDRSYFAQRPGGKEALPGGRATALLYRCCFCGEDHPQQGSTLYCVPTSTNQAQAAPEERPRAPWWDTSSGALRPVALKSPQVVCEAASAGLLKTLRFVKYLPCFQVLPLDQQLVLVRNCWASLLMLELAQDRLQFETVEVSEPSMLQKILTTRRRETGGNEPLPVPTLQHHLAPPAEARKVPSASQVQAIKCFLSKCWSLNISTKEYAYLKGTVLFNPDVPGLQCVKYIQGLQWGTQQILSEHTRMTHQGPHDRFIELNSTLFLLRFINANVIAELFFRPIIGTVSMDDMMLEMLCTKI
SF1 mutant ctr = nonselective inhibitor or artifact in SF-1 mutant DAX1 counter-screen. shares compounds with DAX1 inh. HEK293 StAR-luciferase, SF-1 AF2 mutant, luminescence. inhibition, % at 6.8 µM. 78% of 2,400 active;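 active means inhibition above the mean of all tested compounds plus 3 SD, cut at about 3% in these data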;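 further: 0% = DAX-1 transfected cells with DMSO and 100% = cells without DAX-1 with DMSO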
LXRb hcDAF ctr = counter-screen for hcDAF-12 agonists: agonists of human LXR-beta. shares compounds with hcDAF12 agonist. HEK293 Gal4-LXR tk-luc reporter, luminescence, 24 h; normalized: DMSO 0%, positive control 100%. activation, % at 6.8 µM. 3,400 tested, under 10 active. AID 743027;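 active means mean percent activation of the reporter above a cutoff set as the average over tested compounds plus their standard deviation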
hcDAF12 ag = hcDAF-12 agonism, confirmation assay. shares compounds with hcDAF12 agonist. HEK293 hcDAF-12 lit1-tk-luc reporter, luminescence; % of Δ7-dafachronic acid response. activation, % at 6.8 µM. 61% of 3,400 active. AID 743032;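 active means mean activation across triplicate tests above the threshold derived from the earlier primary screen, cut at about 5.5% in these data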;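 further: 0% = DMSO only wells and 100% = 3 µM Δ7-dafachronic acid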
hgDAF12 ag = confirmation of H. glycines DAF-12 agonists. shares compounds with hgDAF-12 ag. HEK293 GAL4-hgDAF12 luciferase reporter, agonist mode; percent of butyrate response. activation, % at 6.8 µM. 80% of 3,300 active;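 active means mean activation over triplicate wells above the hit cutoff derived from the earlier primary screen, cut at about 11% in these data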;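 further: 0% = DMSO low control and 100% = 2 mM sodium butyrate high control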
LXR ag 2 = counter-screen for DAF-12 agonists: agonists of human LXR-beta; activation, % at 6.8 µM; 3,300 tested, under 10 active; shares compounds with hgDAF-12 ag; HEK293 Gal4-LXR luciferase reporter, 24 h;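 active means mean activation of the triplicate above a set limit carried over from the primary screen, none filed active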
Starred values were filed as active, the others as inactive; ? = inconclusive; nt = no result shown. This is a sample that favours compounds with a hit; in the whole collection about 4.2% have one here.

SMILES | Wnt bcat act | DAX1 inh | ssDAF-12 act | esBAF inh | hgDAF-12 ag | hcDAF12 agonist | DAX1 inh confirm | SF1 mutant ctr | hgDAF12 ag | LXR ag 2 | others
CC(=O)N(C)C[C@H]1Oc2ncc(C#C[C@@H](C)O)cc2C(=O)N([C@@H](C)CO)C[C@H]1C | nt | nt | nt | 0 | nt | nt | nt | nt | nt | nt
Cc1nc(Nc2ccc(C(=O)O)cc2)sc1-c1ccccc1 | 1 | 5.5* | 2.6* | nt | 17* | 10* | 3 | 0 | 10 | 1 | LXRb hcDAF ctr=2;hcDAF12 ag=7.2*
CO[C@H]1CN(C)C(=O)c2ccc(NC(=O)C3CC3)cc2OC[C@H](C)N(C(=O)c2cnccn2)C[C@@H]1C | nt | nt | nt | -2 | nt | nt | nt | nt | nt | nt
C[C@@H]1CCCCO[C@@H](CN(C)C(=O)Cc2ccccc2)[C@H](C)CN([C@H](C)CO)C(=O)c2cc(NS(=O)(=O)c3cn(C)cn3)ccc2O1 | nt | nt | nt | 13 | nt | nt | nt | nt | nt | nt
O=C(Nc1ccc(S(=O)(=O)N2CCOCC2)cc1)c1ccco1 | 4 | -1 | -1 | 4 | -2 | -2 | nt | nt | nt | nt
CO[C@@H]1CN(C)C(=O)c2cc(NC(=O)Nc3ccccc3Cl)ccc2OC[C@@H](C)N(C)C[C@H]1C | nt | nt | nt | -1 | nt | nt | nt | nt | nt | nt
COc1ccc(-c2nnc(NC(=O)c3cccs3)s2)c(OC)c1 | 6 | 0 | 0 | -1 | 1 | 5 | nt | nt | nt | nt
COc1cc2c(c(OC)c1OC)-c1ccc(NC(=O)c3ccccc3)c(=O)cc1[C@@H](NC(C)=O)CC2 | 3 | 0 | -1 | -10 | -2 | -4 | nt | nt | nt | nt
Nc1c(C(=O)Nc2ccc(Cl)cc2)oc2ccccc12 | ? | 6.4* | 2.2* | 24 | 20* | 22* | 15* | 11* | 24* | 1 | LXRb hcDAF ctr=2;hcDAF12 ag=16*
CCCCn1c(N)c(N(CC(C)C)C(=O)c2oc3ccc(OCC)cc3c2C)c(=O)[nH]c1=O | -1 | -2 | -1 | -3 | -3 | 1 | nt | nt | nt | nt
Brc1ccc(C2Nc3cccc4cccc(c34)N2)cc1 | 0 | -1 | 0 | -8 | -2 | 1 | nt | nt | nt | nt
CN(C)c1ccc(/C=N\NC(=O)c2csnn2)cc1 | 22 | 5.0* | 1.3* | -23 | 17* | 6.5* | 12* | 6.1* | 19* | 1
CCC1CCC/C1=N\NC(=O)c1ccoc1C (configuration not stated) | 4 | 11* | 0 | 36 | 17* | 4 | 0 | 0 | 5 | 0
O=C(CN1CCCc2ccccc21)N1CCc2ccccc21 | 18 | 0 | -1 | nt | 1 | 3 | nt | nt | nt | nt
COc1ccc(Cc2nc3ccc(C(=O)N4CCCC4)cc3o2)cc1OC | -1 | -1 | -1 | 6 | -1 | -1 | nt | nt | nt | nt
COc1ccccc1CNC(=O)C[C@H]1C=C[C@H](NC(C)=O)[C@@H](CO)O1 | nt | nt | nt | -6 | nt | nt | nt | nt | nt | nt
Cc1ccc2nc(-c3ccc(NC(=O)CN(c4ccccc4C)S(C)(=O)=O)cc3)sc2c1 | nt | 4.8* | 1.0* | nt | 15* | 4 | 8.0* | 5.4* | 20* | 1
COc1cccc(NC(=O)c2cccc(C(=O)Nc3cccc(OC)c3)c2)c1 | 0 | 0 | -1 | -1 | 0 | -1 | nt | nt | nt | nt
COc1cccc2[nH]c(-c3ccccn3)nc12 | -2 | 7.2* | 1 | nt | 18* | 6.4* | 8.6* | 5.6* | 16* | 1
COc1ccc(C(=O)NCCNc2ccccc2[N+](=O)[O-])cc1 | -3 | 8.0* | 0 | 74* | 19* | 4 | 14* | 6.7* | 15* | 1
O=C(O)c1ccc(N/N=C/c2ccc(-c3cc(Cl)ccc3Cl)o2)cc1 | 1 | 2 | -1 | nt | 2 | 0 | nt | nt | nt | nt
Cc1cccc(C)c1-n1nnnc1C1c2ccccc2C(=O)N1CCc1ccccc1F (configuration not stated) | -1 | 1 | 0 | nt | 10 | 1 | nt | nt | nt | nt
O=C(C[C@@H]1C[C@H]2c3cc(NC(=O)NC4CCCCC4)ccc3O[C@H]2[C@H](CO)O1)NCc1ccccc1 | nt | nt | nt | 6 | nt | nt | nt | nt | nt | nt
Cc1cc(CN(C)C(=O)c2ccc3nc(Cc4ccccc4F)oc3c2)on1 | 18 | 3 | -1 | nt | 8 | 1 | nt | nt | nt | nt
O=C(Nc1cnc2ccccc2c1)c1ccncc1 | 20 | 5.5* | -1 | -2 | 14* | 5 | 11* | 7.5* | 14* | 1
SMILES | Wnt bcat act | DAX1 inh | ssDAF-12 act | esBAF inh | hgDAF-12 ag | hcDAF12 agonist | DAX1 inh confirm | SF1 mutant ctr | hgDAF12 ag | LXR ag 2 | others
CCOC(=O)C1CCN(c2ncnc3c2cnn3-c2ccc(OC)cc2)CC1 | 22 | 0 | -2 | -67 | -5 | -2 | nt | nt | nt | nt
Cc1ccc2cc(CCNC(=O)c3cccs3)c(=O)[nH]c2c1C | 19 | 5.6* | -1 | 59* | 19* | 4 | 6.8* | 3.7* | 18* | 1
CN(c1ccc(O)cc1)c1nc(-c2cccs2)cs1 | -1 | 7.7* | 1 | nt | 19* | 5 | 8.7* | 3.6* | 14* | 1
CCC(=O)N(C)C[C@@H]1Oc2cc(-c3ccccc3)ccc2S(=O)(=O)N([C@H](C)CO)C[C@H]1C | nt | nt | nt | -7 | nt | nt | nt | nt | nt | nt
O=C(N/N=C/C=C\c1ccco1)c1ccccn1 | 11 | 0 | 0 | nt | 4 | 2 | nt | nt | nt | nt
Cc1nn2cc(-c3ccccc3)nc2s1 | 17 | 5.7* | -1 | nt | 14* | 4 | 10* | 7.5* | 15* | 1
O=C(Nc1ccc(F)cc1)N[C@H]1CC[C@H](CCNS(=O)(=O)c2ccccc2F)O[C@H]1CO | nt | nt | nt | 1 | nt | nt | nt | nt | nt | nt
O=C(NCCS(=O)(=O)NCCc1ccccc1)c1ccc2c(c1)OCO2 | -1 | 10* | 1.1* | nt | 15* | 5.6* | 7.9* | 3.1* | 14* | 1
